Each structure is given as a SMILES string. Out of some 39,000 compounds screened, about 1,500 (3.8%) were called active. This excerpt belongs to a sample that is enriched for actives.

For the assay, the system named is HSkMC (human skeletal muscle cells). The assay can be described thus: cytotoxicity call (relative viability < 0.9). As to conditions: 10 µM.
In the case of `C[C@H]1CN([C@@H](C)CO)C(=O)c2cc(NC(=O)Nc3ccc4c(c3)OCO4)ccc2O[C@@H]1CN(C)Cc1ccc(Cl)c(Cl)c1`, the cytotoxicity call is “inactive”.
With `C[C@@H]1CN([C@H](C)CO)C(=O)c2cccc(NS(=O)(=O)c3cn(C)cn3)c2O[C@H]1CN(C)C(=O)Nc1ccc2c(c1)OCO2` the entry was “inactive”; with `COc1ccc(CN(C)C[C@@H]2OCCCC[C@H](C)Oc3ccc(NC(=O)Nc4ccc(F)cc4)cc3C(=O)N([C@@H](C)CO)C[C@@H]2C)cc1`, “inactive”.
With `N#CC(c1ccccc1)(c1ccccc1)c1ccccc1Cl`, the cytotoxicity call is “inactive”.
With `Cc1cc(OCCCS(C)(=O)=O)cc(C)c1-c1cccc(COc2ccc3c(c2)OC[C@H]3CC(=O)O)c1` the entry was “active”; with `C[C@H]1CN([C@@H](C)CO)S(=O)(=O)c2ccc(/C=C/c3ccccc3)cc2O[C@@H]1CN(C)C(=O)Nc1cc(F)ccc1F`, “inactive”; with `COc1ccc(S(=O)(=O)N(C)C[C@H]2OCCCC[C@H](C)Oc3ccc(NC(=O)Nc4ccc(C(F)(F)F)cc4)cc3C(=O)N([C@@H](C)CO)C[C@@H]2C)cc1`, “inactive”.
In the case of `C[C@@H]1CN([C@H](C)CO)C(=O)c2cc(Br)cnc2O[C@H]1CN(C)Cc1ccc2c(c1)OCO2`, the cytotoxicity call is “inactive”.
In the case of `C[C@H](CO)N1C[C@H](C)[C@@H](CN(C)Cc2ccc(Cl)c(Cl)c2)Oc2ccc(NC(=O)NC3CCCCC3)cc2C1=O`, the cytotoxicity call was “inactive”.
In the case of `COc1cccc(-n2cc(C(=O)NO)nn2)c1`, the cytotoxicity call is “inactive”.
With `C=CC[C@H](CC(=O)N(CCO)Cc1ccccc1)C(=O)NC[C@@H](OC(=O)[C@@H](CC=C)Cc1ccc(F)cc1)c1ccccc1` the entry was “inactive”; with `CC(C)(C)CC(C)(C)c1cc(Cc2cc(C(C)(C)CC(C)(C)C)cc(-n3nc4ccccc4n3)c2O)c(O)c(-n2nc3ccccc3n2)c1` [listing 1 of 2 here], “inactive”; with `C[C@H](CO)N1C[C@H](C)[C@@H](CN(C)C(=O)Nc2cccc3ccccc23)Oc2ccc(NC(=O)Nc3cccc4ccccc34)cc2CC1=O`, “active”.
With `CC(C)(C)CC(C)(C)c1cc(Cc2cc(C(C)(C)CC(C)(C)C)cc(-n3nc4ccccc4n3)c2O)c(O)c(-n2nc3ccccc3n2)c1` [listing 2 of 2 here] the entry was “inactive”.
With `C[C@@H]1CN([C@@H](C)CO)C(=O)Cc2cc(NC(=O)Nc3ccc(F)cc3)ccc2O[C@@H]1CN(C)CC1CCCCC1` the entry was “inactive”.
Turning to `C[C@@H]1CN([C@@H](C)CO)C(=O)Cc2cc(NS(=O)(=O)c3cccs3)ccc2O[C@@H]1CN(C)Cc1ccc(Cl)c(Cl)c1`, the cytotoxicity call is “inactive”.
With `Cc1ccc(S(=O)(=O)N(C)C[C@H]2OCCCC[C@H](C)Oc3ccc(NC(=O)Nc4ccc(F)cc4)cc3C(=O)N([C@@H](C)CO)C[C@@H]2C)cc1` the entry was “inactive”; with `C[C@@H]1CCCCO[C@@H](CN(C)Cc2ccc(Cl)c(Cl)c2)[C@H](C)CN([C@H](C)CO)C(=O)c2cc(NC(=O)NC3CCCCC3)ccc2O1`, “inactive”; with `C[C@H](CO)N1C[C@H](C)[C@H](CN(C)C(=O)NC2CCCCC2)OCCCC[C@H](C)Oc2ccc(NC(=O)Nc3ccc(C(F)(F)F)cc3)cc2C1=O`, “inactive”.
With `Cc1noc(C)c1S(=O)(=O)N(C)C[C@H]1Oc2ccc(NC(=O)Cc3cn(C)c4ccccc34)cc2CC(=O)N([C@H](C)CO)C[C@@H]1C` the entry was “inactive”; with `C[C@@H]1CN([C@@H](C)CO)C(=O)Cc2cc(NC(=O)Nc3ccc(C(F)(F)F)cc3)ccc2O[C@H]1CN(C)S(C)(=O)=O`, “inactive”.
With `C[C@@H]1CN([C@H](C)CO)C(=O)Cc2cc(NS(=O)(=O)c3ccc(Cl)cc3)ccc2O[C@H]1CN(C)Cc1ccc(Cl)c(Cl)c1` the entry was “active”.
On to `COc1ccc(S(=O)(=O)N(C)C[C@@H]2Oc3ccc(NC(=O)c4ccncc4)cc3CC(=O)N([C@H](C)CO)C[C@H]2C)cc1`, for which the cytotoxicity call is “inactive”.
With `O=S(=O)(NCC[C@@H]1CC[C@@H](NS(=O)(=O)c2ccccc2Cl)[C@@H](CO)O1)c1ccc(F)cc1` the entry was “inactive”.
As to `Cc1ccc(S(=O)(=O)Nc2ccc3c(c2)C(=O)N([C@@H](C)CO)C[C@@H](C)[C@H](CN(C)C(=O)Nc2ccc(F)cc2)OCCCC[C@@H](C)O3)cc1`, the cytotoxicity call is “inactive”.
In the case of `C[C@@H]1CN([C@H](C)CO)C(=O)Cc2cc(NC(=O)Nc3ccc(F)cc3)ccc2O[C@@H]1CN(C)Cc1ccc(C(F)(F)F)cc1`, the cytotoxicity call is “active”.
Regarding `COc1nc(N)nc2c1ncn2[C@@H]1O[C@H](CO)[C@@H](O)[C@@H]1O`, the cytotoxicity call is “inactive”.
With `c1ccc(CCNc2ccnc3cc4ccccc4cc23)cc1` the entry was “active”; with `O=C(C[C@H]1CC[C@@H]2[C@H](COC[C@H](O)CN2C(=O)Nc2cccc(Cl)c2)O1)NCCCN1CCOCC1`, “inactive”.
With `CN1CCC(OC(c2ccccc2)c2ccccc2)CC1.Cl`, the cytotoxicity call was “inactive”.
With `O=C(O)Cc1cccc(OCCCN(Cc2cccc(C(F)(F)F)c2Cl)CC(c2ccccc2)c2ccccc2)c1` the entry was “inactive”.
With `C=CCNC(=O)[C@H]1[C@@H]2C(=O)O[C@@H](c3ccccc3)[C@@H](c3ccccc3)N2[C@@H](c2ccccc2OCCO)[C@]12C(=O)Nc1ccc(C#CC3=CCCCC3)cc12` the entry was “active”; with `Nc1ncnc2c1ncn2C1OC(CO)C(O)C1O` (centres undefined), “inactive”; with `CC(=O)N(C)C[C@@H]1Oc2ncc(C#CC(C)(C)O)cc2C(=O)N([C@@H](C)CO)C[C@@H]1C`, “active”.
With `Nc1nc(=O)c2c(CCc3ccc(C(=O)NC(CCC(=O)[O-])C(=O)[O-])cc3)c[nH]c2[nH]1.[Na+].[Na+]` (centres undefined) the entry was “inactive”; with `C[C@@H]1CN([C@H](C)CO)C(=O)c2cc(NC(=O)Cc3ccccc3)ccc2O[C@@H](C)CCCCO[C@@H]1CN(C)S(=O)(=O)c1cccs1`, “inactive”.
With `O=C(CCCl)NCCc1ccccc1`, the cytotoxicity call was “inactive”.
With `C[C@@H]1CCCCO[C@@H](CN(C)Cc2ccccc2)[C@@H](C)CN([C@H](C)CO)C(=O)c2cc(NC(=O)Nc3ccc(C(F)(F)F)cc3)ccc2O1` the entry was “inactive”.
As for `Nc1ncn(C2OC(CO)C(O)C2O)c(=O)n1` (centres undefined), the cytotoxicity call is “inactive”.
With `C[C@@H]1CN([C@@H](C)CO)C(=O)c2cccc(NC(=O)Nc3ccc(F)cc3)c2O[C@H]1CN(C)Cc1ccc(Cl)c(Cl)c1` the entry was “inactive”.

The values above are taken from the antibiotic and cytotoxicity screens of Wong et al. (2023).
